# Source: the supplement of paper PMC8728848
# The entries come from a sample that favours the strongest signals as a whole.
# B1: ECL (Erythrina cristagalli), Q6YD91 (protein)
# chain: VETISFSFSEFEPGNNDLTLQGAAIITQSGVLQLTKINQNGMPAWDSTGRTLYTKPVHIWDMTTGTVASFETRFSFSIEQPYTRPLPADGLVFFMGPTKSKPAQGYGYLGVFNNSKQDNSYQTLAVEFDTFSNPWDPPQVPHIGIDVNSIRSIKTQPFQLDNGQVANVVIKYDASSKILLAVLVYPSSGAIYTIAEIVDVKQVLPEWVDVGLSGATGAQRDAAETHDVYSWSFHASLPETND
# What was measured:
# Test in all cases: glycan array binding signal (z-score within array); higher = stronger binding
# Conditions in all cases: glycan notation: IUPAC condensed, linker removed
# [1] = molecular target: Gal(b1-4)GlcNAc(b1-3)Gal(b1-4)GlcNAc(b1-3)Gal(b1-4)GlcNAc(b1-3)Gal(b1-4)GlcNAc(b1-3)Gal(b1-4)GlcNAc(b1-2)Man(a1-3)[Gal(b1-4)GlcNAc(b1-3)Gal(b1-4)GlcNAc(b1-3)Gal(b1-4)GlcNAc(b1-3)Gal(b1-4)GlcNAc(b1-3)Gal(b1-4)GlcNAc(b1-2)Man(a1-6)]Man(b1-4)GlcNAc(b1-4)GlcNAc
# Method in brief: (§1)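 From the Consortium for Functional Glycomics database, 3228 arrays were curated, keeping only those whose protein sequence was available. Binding is given as a within-array Z-score averaged across arrays sharing a protein sequence and across linkers. Negative Z-scores can be read as non-binding.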
# [2] = molecular target: Gal(b1-4)GlcNAc(b1-3)Gal(b1-4)GlcNAc(b1-3)Gal(b1-4)GlcNAc(b1-3)Gal(b1-4)GlcNAc(b1-3)Gal(b1-4)GlcNAc(b1-2)[Gal(b1-4)GlcNAc(b1-3)Gal(b1-4)GlcNAc(b1-3)Gal(b1-4)GlcNAc(b1-3)Gal(b1-4)GlcNAc(b1-3)Gal(b1-4)GlcNAc(b1-6)]Man(a1-6)[Gal(b1-4)GlcNAc(b1-3)Gal(b1-4)GlcNAc(b1-3)Gal(b1-4)GlcNAc(b1-3)Gal(b1-4)GlcNAc(b1-3)Gal(b1-4)GlcNAc(b1-2)Man(a1-3)]Man(b1-4)GlcNAc(b1-4)[Fuc(a1-6)]GlcNAc
# Method in brief: as §1
# [3] = molecular target: Gal(b1-4)GlcNAc(b1-3)Gal(b1-4)GlcNAc(b1-3)Gal(b1-4)GlcNAc(b1-3)Gal(b1-4)GlcNAc(b1-3)Gal(b1-4)GlcNAc(b1-3)Gal(b1-4)GlcNAc(b1-2)Man(a1-3)[Gal(b1-4)GlcNAc(b1-3)Gal(b1-4)GlcNAc(b1-3)Gal(b1-4)GlcNAc(b1-3)Gal(b1-4)GlcNAc(b1-3)Gal(b1-4)GlcNAc(b1-3)Gal(b1-4)GlcNAc(b1-2)Man(a1-6)]Man(b1-4)GlcNAc(b1-4)GlcNAc
# Method in brief: as §1
# [4] = molecular target: Gal(b1-4)GlcNAc(b1-3)[Gal(b1-4)GlcNAc(b1-6)]Gal(b1-4)GlcNAc
# Method in brief: as §1
# Gal3S(b1-3)GlcNAc = molecular target: Gal3S(b1-3)GlcNAc
# Method in brief: as §1
# Gal3S4S(b1-4)GlcNAc = molecular target: Gal3S4S(b1-4)GlcNAc
# Method in brief: as §1
# Gal4S(b1-4)GlcNAc = molecular target: Gal4S(b1-4)GlcNAc
# Method in brief: as §1
# [5] = molecular target: GalNAc(b1-4)GlcNAc(b1-3)GalNAc(b1-4)GlcNAc
# Method in brief: as §1
# Glc(b1-4)Glc = molecular target: Glc(b1-4)Glc
# Method in brief: as §1
# Glc(b1-6)Glc = molecular target: Glc(b1-6)Glc
# Method in brief: as §1
# [6] = molecular target: GlcNAc(a1-4)Gal(b1-4)GlcNAc(b1-3)Gal(b1-4)GlcNAc
# Method in brief: as §1
# [7] = molecular target: GlcNAc(a1-6)Gal(b1-4)GlcNAc
# Method in brief: as §1
# [8] = molecular target: GlcNAc(b1-2)[GlcNAc(b1-4)]Man(a1-3)[GlcNAc(b1-4)][GlcNAc(b1-2)Man(a1-6)]Man(b1-4)GlcNAc(b1-4)GlcNAc
# Method in brief: as §1
# [9] = molecular target: GlcNAc(b1-3)Gal(b1-4)GlcNAc(b1-3)Gal(b1-4)GlcNAc(b1-3)Gal(b1-4)GlcNAc(b1-2)Man(a1-3)[GlcNAc(b1-3)Gal(b1-4)GlcNAc(b1-3)Gal(b1-4)GlcNAc(b1-3)Gal(b1-4)GlcNAc(b1-2)Man(a1-6)]Man(b1-4)GlcNAc(b1-4)[Fuc(a1-6)]GlcNAc
# Method in brief: as §1
# GlcNAc(b1-3)GalNAc = molecular target: GlcNAc(b1-3)GalNAc
# Method in brief: as §1
# [10] = molecular target: GlcNAc(b1-6)Gal(b1-4)GlcNAc
# Method in brief: as §1
# [11] = molecular target: Neu5Ac(a2-3)Gal(b1-3)GalNAc6S
# Method in brief: as §1
# [12] = molecular target: Neu5Ac(a2-3)Gal(b1-4)GlcNAc(b1-3)Gal(b1-4)GlcNAc(b1-3)[Neu5Ac(a2-3)Gal(b1-4)GlcNAc(b1-3)Gal(b1-4)GlcNAc(b1-6)]GalNAc
# Method in brief: as §1
# [13] = molecular target: Neu5Ac(a2-3)Gal(b1-4)[Fuc(a1-3)]GlcNAc(b1-3)Gal
# Method in brief: as §1
# [14] = molecular target: Neu5Ac(a2-3)Gal(b1-4)[Fuc(a1-3)]GlcNAc(b1-3)Gal(b1-4)[Fuc(a1-3)]GlcNAc(b1-3)Gal(b1-4)[Fuc(a1-3)]GlcNAc
# Method in brief: as §1
# [15] = molecular target: Neu5Ac(a2-3)Gal(b1-4)[Fuc(a1-3)]GlcNAc(b1-3)GalNAc
# Method in brief: as §1
# [16] = molecular target: Neu5Ac(a2-3)[GalNAc(b1-4)]Gal(b1-4)Glc
# Method in brief: as §1
# Neu5Ac(a2-6)Gal = molecular target: Neu5Ac(a2-6)Gal
# Method in brief: as §1
# Neu5Ac(a2-6)GalNAc = molecular target: Neu5Ac(a2-6)GalNAc
# Method in brief: as §1
# [17] = molecular target: Neu5Ac(a2-6)GalNAc(b1-4)GlcNAc
# Method in brief: as §1
# Neu5Ac(b2-6)GalNAc = molecular target: Neu5Ac(b2-6)GalNAc
# Method in brief: as §1
binder,measurement,setting,value
B1,glycan array binding signal (z-score),[1],3.35
same,glycan array binding signal (z-score),[2],5.32
same,glycan array binding signal (z-score),[3],2.02
same,glycan array binding signal (z-score),[4],3.6
same,glycan array binding signal (z-score),Gal3S(b1-3)GlcNAc,-0.33
same,glycan array binding signal (z-score),Gal3S4S(b1-4)GlcNAc,-0.359
same,glycan array binding signal (z-score),Gal4S(b1-4)GlcNAc,-0.487
same,glycan array binding signal (z-score),[5],3.31
same,glycan array binding signal (z-score),Glc(b1-4)Glc,-0.25
same,glycan array binding signal (z-score),Glc(b1-6)Glc,-0.304
same,glycan array binding signal (z-score),[6],-0.028
same,glycan array binding signal (z-score),[7],-0.358
same,glycan array binding signal (z-score),[8],-0.235
same,glycan array binding signal (z-score),[9],0.001
same,glycan array binding signal (z-score),GlcNAc(b1-3)GalNAc,-0.196
same,glycan array binding signal (z-score),[10],-0.23
same,glycan array binding signal (z-score),[11],-0.378
same,glycan array binding signal (z-score),[12],-0.038
same,glycan array binding signal (z-score),[13],-0.424
same,glycan array binding signal (z-score),[14],-0.241
same,glycan array binding signal (z-score),[15],-0.17
same,glycan array binding signal (z-score),[16],-0.505
same,glycan array binding signal (z-score),Neu5Ac(a2-6)Gal,-0.186
same,glycan array binding signal (z-score),Neu5Ac(a2-6)GalNAc,-0.481
same,glycan array binding signal (z-score),[17],-0.3
same,glycan array binding signal (z-score),Neu5Ac(b2-6)GalNAc,-0.388
